The values below come from PubChem BioAssay.

Values joined by “and” are separate entries in the source; they are usually repeats but may differ in a detail not shown here. Equal entries are not always repeated. Active and inactive are the calls of the source. Unless noted, the rule behind the calls is not given here.

Assay [1] can be described thus: anti-His antibody binders, primary screen, artefact control for SMM control protein annotation, biochemical, small-molecule microarray, 635 nm fluorescence (AID 1128).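 Note: score merges feature fluorescence with signal-to-noise for each printed compound spot.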 Conditions: anti-His Alexa647 antibody binding, higher = more signal.
In assay [2] the test system is Human papillomavirus type 1a E7 protein (residues 1-88). In words: HPV1a E7 small-molecule binders, primary screen, biochemical, small-molecule microarray, residues 1-88, 635 nm (AID 1129). Conditions: small-molecule microarray binding, fluorescence 635 nm; higher = more signal.
The target of assay [3] is Focal adhesion kinase 1 (Homo sapiens) (UniProt Q05397). Nature of the assay: small-molecule microarray binders of FAK, primary screen, biochemical, 635/667 nm fluorescence, BSA, DTT (AID 1130).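 Note: composite of spot emission at 667 nm and signal to noise over triplicate slides.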 The note with it: PTK2 binding, 635 nm fluorescence, higher = more signal.
Sequence of Focal adhesion kinase 1 (Homo sapiens) (Q05397 whole entry, looked up): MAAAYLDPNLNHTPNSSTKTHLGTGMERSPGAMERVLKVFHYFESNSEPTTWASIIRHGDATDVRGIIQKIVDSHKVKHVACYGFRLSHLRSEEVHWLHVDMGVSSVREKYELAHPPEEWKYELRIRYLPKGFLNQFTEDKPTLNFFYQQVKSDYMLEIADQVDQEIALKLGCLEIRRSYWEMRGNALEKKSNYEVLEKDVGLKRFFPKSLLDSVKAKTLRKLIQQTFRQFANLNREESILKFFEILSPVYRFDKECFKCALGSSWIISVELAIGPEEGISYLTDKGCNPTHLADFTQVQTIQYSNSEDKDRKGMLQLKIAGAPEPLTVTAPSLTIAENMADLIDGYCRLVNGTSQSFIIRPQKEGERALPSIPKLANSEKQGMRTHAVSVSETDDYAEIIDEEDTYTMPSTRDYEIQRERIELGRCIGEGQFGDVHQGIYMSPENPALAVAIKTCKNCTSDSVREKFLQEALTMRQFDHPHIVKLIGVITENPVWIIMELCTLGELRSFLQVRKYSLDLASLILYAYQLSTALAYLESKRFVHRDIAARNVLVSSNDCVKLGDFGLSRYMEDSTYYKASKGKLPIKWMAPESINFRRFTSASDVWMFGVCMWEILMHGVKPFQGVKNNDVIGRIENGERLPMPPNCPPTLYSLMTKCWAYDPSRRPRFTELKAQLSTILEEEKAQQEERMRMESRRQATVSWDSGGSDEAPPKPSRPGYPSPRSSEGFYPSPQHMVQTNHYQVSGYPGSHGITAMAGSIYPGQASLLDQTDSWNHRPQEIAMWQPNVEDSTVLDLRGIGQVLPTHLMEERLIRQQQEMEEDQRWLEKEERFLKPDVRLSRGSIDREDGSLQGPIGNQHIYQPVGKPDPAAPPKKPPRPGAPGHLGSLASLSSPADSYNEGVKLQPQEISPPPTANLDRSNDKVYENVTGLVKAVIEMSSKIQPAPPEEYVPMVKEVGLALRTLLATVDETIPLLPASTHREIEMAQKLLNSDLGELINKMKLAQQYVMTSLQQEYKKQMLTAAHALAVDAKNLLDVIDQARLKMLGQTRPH
The test system of assay [4] is Fibrinogen (Alexa647-labelled). In words: fibrinogen binders on compound microarrays, profiling panel, artefact control for SMM control-protein annotation, biochemical, small-molecule microarray, 635/667 nm fluorescence (AID 1131).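 Note: z-score merges 667 nm fluorescence with per-spot signal-to-noise over triplicate slides.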 Conditions: fibrinogen-A647 binding fluorescence, higher = more signal.
The target in assay [5] is Follistatin (Homo sapiens) (UniProt P19883). Nature of the assay: follistatin binders on small-molecule microarrays, primary screen, biochemical, small-molecule microarray, 635/667 nm fluorescence (AID 1132). Conditions: FST binding, 635 nm fluorescence, higher = more signal.
Sequence of Follistatin (Homo sapiens) (P19883 whole entry, looked up): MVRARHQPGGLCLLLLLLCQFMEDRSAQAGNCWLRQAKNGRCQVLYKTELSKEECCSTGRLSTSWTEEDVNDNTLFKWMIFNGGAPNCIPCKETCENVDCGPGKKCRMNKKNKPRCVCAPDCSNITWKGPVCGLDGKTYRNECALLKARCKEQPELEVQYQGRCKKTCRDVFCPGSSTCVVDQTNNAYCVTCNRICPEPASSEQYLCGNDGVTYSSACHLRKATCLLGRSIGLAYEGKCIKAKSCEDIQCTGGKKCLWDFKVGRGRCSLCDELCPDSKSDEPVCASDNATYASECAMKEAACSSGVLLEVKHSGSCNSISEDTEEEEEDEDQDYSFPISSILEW
Assay [6] has as its target Fibroblast growth factor 2 (Homo sapiens) (UniProt P09038). Nature of the assay: FGF2 binders on small-molecule microarrays, primary screen, biochemical, small-molecule microarray, 635/667 nm fluorescence (AID 1133). The note with it: small-molecule microarray binding, FGF2, fluorescence 635/667; higher = more signal.
The nature of assay [7]: mitochondrial membrane potential change in A549 cells, profiling panel, cell-based, JC-1 fluorescence, basal, 24 h, 100 nL (AID 1138).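 Note: A549 lung adenocarcinoma cells under basal conditions with no added stimulus; test concentration not given here.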 Conditions: higher = more signal.
For assay [8], the system named is Lefty1. In words: Lefty1 binders on small-molecule microarrays, primary screen, biochemical, small-molecule microarray, 635/667 nm fluorescence (AID 1139). The note with it: small-molecule microarray binding, fluorescence 635/667; higher = more signal.
Assay [9] deals with wheat germ agglutinin (Triticum aestivum), Alexa647-labelled. Nature of the assay: wheat germ agglutinin binders on compound microarrays, profiling panel, artefact control for SMM control-protein annotation, biochemical, small-molecule microarray, 635/667 nm fluorescence (AID 1140).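 Note: score merges 667 nm feature emission with signal to noise over triplicate slides.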 Conditions: WGA-A647 binding, 635 nm fluorescence, higher = more signal.
In assay [10] the target is Luciferin 4-monooxygenase (Photinus pyralis) (UniProt P08659). Nature of the assay: firefly luciferase enzyme inhibitors, primary screen, biochemical, luminescence, purified enzyme, 2006 set (AID 1141).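 Note: cell-free assay with purified firefly luciferase at 100 ng per well in PBS; test concentration not given here.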 Conditions: SteadyGlo luminescence, 30 min, higher = more signal, called active from +8 up or from −8 down.
Sequence of Luciferin 4-monooxygenase (Photinus pyralis) (P08659 whole entry, looked up): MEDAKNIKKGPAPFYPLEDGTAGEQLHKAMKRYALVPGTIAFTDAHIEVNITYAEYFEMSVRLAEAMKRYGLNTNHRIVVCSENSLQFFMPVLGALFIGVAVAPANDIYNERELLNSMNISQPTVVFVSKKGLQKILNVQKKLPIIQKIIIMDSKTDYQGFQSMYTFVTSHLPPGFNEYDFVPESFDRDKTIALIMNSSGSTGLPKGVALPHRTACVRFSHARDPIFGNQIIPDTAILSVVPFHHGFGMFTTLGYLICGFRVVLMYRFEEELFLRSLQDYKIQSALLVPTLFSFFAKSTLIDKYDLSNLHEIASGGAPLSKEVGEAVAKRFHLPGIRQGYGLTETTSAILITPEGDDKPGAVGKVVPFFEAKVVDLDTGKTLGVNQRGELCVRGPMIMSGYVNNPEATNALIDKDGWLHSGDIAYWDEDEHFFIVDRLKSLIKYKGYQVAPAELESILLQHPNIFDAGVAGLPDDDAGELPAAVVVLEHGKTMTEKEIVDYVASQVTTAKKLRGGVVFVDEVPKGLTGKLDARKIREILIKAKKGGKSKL
Assay [11] relates to Wnt5a (protein binding on small-molecule microarray). In words: Wnt5a binders on small-molecule microarray, primary screen, biophysical, 635/667 nm fluorescence (AID 1142).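 Note: fluorescence read at 667 nm with signal to noise per printed feature.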 The note with it: 635 nm fluorescence, higher = more signal.
The nature of assay [12]: cell viability in Huh7 cells, primary screen, cytotoxicity control for HCV replication inhibitor project, CellTiter-Glo luminescence, basal, 48 h (AID 1143).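 Note: Huh7 hepatoma cells carrying a hepatitis C replication reporter with no stimulus; test concentration not given here.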 The note with it: Huh7 HCV replicon, higher = more signal, called active from +8 up or from −8 down. Background: In ATP-based viability assays light output follows the ATP content of the culture.
A short description of assay [13]: P. aeruginosa biofilm formation inhibitors, primary screen, PAO1 strain, BacTiter-Glo luminescence, LB-PBS (AID 1144). Conditions: 12 h, higher = more signal.
Assay [14] is described as follows: CREB reporter modulators without forskolin, primary screen, cell-based, PC12, CRE-LacZ reporter, unstimulated (AID 1145). Conditions: no forskolin, luminescence, 4.5 h, higher = more signal, called active from +8 up or from −8 down.
Assay [15] can be described thus: CREB reporter modulators under forskolin, primary screen, cell-based, PC12, CRE-LacZ reporter, forskolin-stimulated (AID 1146).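 Note: PC12 cells with 6xCRE LacZ reporter stimulated by forskolin 10 µM; beta-galactosidase reporter signal reflecting CREB driven transcription.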 Conditions: luminescence, 4.5 h, higher = more signal, called active from +8 up or from −8 down.
Assay [16] concerns the target Streptavidin (Streptomyces avidinii) (UniProt P22629). Nature of the assay: streptavidin binders on small-molecule microarray, primary screen, artefact control for SMM compound annotation, biophysical, 635/667 nm fluorescence (AID 1147).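 Note: signal reflects streptavidin binding to arrayed compounds as a control protein.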 Conditions: streptavidin binding, higher = more signal.
Assay [17] in a line: small-molecule binders of probe aInhba, primary screen, biochemical, small-molecule microarray, 635/667 nm fluorescence (AID 1148).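 Note: score merges 667nm spot fluorescence with signal-to-noise for antibody binding to printed compounds.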 The note with it: higher = more signal.
The target in assay [18] is Torsin-1A (Homo sapiens) (UniProt O14656). Nature of the assay: torsin A binders from cell lysate, primary screen, small-molecule microarray, wild-type, 635/667 nm (AID 1149). The note with it: COS7 hTOR1A-WT lysate, 635 nm fluorescence, higher = more signal.
Sequence of Torsin-1A (Homo sapiens) (O14656 whole entry, looked up): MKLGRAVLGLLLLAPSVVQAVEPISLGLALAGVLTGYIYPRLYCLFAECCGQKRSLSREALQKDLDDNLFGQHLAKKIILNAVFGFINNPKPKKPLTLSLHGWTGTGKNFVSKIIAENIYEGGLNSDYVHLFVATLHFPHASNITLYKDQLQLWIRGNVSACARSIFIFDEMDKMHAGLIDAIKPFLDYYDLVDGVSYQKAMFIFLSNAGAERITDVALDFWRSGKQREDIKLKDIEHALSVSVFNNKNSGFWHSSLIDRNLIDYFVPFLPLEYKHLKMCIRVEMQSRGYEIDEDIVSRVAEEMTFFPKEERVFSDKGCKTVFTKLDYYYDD
Assay [19] shares this target. Nature of the assay: small-molecule binders of mutant TOR1A in lysate, primary screen, cell lysate, small-molecule microarray, COS7 lysate, 635/667 nm fluorescence (AID 1150).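 Note: score pools 667 nm emission and signal to noise measuring lysate protein binding.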 Conditions: COS7 hTOR1A mutant lysate, 635 nm fluorescence, higher = more signal.
Assay [20] relates to Sonic hedgehog protein (Shh). In words: small-molecule binders of Shh protein, primary screen, biochemical, small-molecule microarray, 635/667 nm fluorescence (AID 1151).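 Note: Shh protein binding to compounds spotted on small-molecule microarray slides; score combines spot fluorescence intensity with signal-to-noise across triplicate slides.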 The note with it: small-molecule microarray binding, 635 nm fluorescence; higher = more signal.

Sequence of Fibroblast growth factor 2 (Homo sapiens) (P09038 whole entry, looked up): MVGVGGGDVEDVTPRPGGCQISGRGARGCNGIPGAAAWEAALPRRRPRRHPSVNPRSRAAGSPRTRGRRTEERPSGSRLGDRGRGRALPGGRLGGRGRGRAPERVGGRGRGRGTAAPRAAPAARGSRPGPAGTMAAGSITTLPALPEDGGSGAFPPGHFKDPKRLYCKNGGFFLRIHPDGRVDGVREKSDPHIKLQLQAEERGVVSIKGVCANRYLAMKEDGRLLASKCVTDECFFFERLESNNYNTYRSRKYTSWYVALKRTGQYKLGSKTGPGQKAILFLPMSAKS
Sequence of Streptavidin (Streptomyces avidinii) (P22629 whole entry, looked up): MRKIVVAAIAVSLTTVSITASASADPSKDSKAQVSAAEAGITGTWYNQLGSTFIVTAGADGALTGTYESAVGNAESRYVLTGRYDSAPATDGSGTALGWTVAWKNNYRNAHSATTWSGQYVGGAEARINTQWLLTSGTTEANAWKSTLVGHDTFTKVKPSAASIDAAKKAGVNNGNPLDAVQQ

Turning to `C=CC[C@H](O)c1ccc(OCCO)cc1`, the composite z-score in assay [1] was 0.185 and 0.0367; in assay [2] it was -1.1 and -1.32; in assay [3], -1.14 and -0.38; in [4] it was -0.0902 and -3.21; in assay [5], 0.519 and 0.726; in [6] it was -0.442 and 0.17. Besides, the composite z-score in assay [8] was -0.748 and -0.0547; in assay [9] it was 0.542 and 0.645; in assay [11], -0.0223 and -0.614; in assay [16], -0.893 and -1.41; in assay [17], -0.0371 and -0.497; in [18], -0.646 and -1.69. For the same molecule, the composite z-score was -0.0897 and -1.66 in assay [19]; -0.125 and 0.891 in assay [20]. The z-score in [7] was -0.441 and 0.564; in [10], -1.15 (inactive) and -1.17 (inactive); in [12] it was -1.36 (inactive) and -0.878 (inactive); in [13], -0.809 (inactive) and -0.0923 (inactive); in assay [14] it was -0.925 (inactive) and 0.18 (inactive); in [15] it was -0.506 (inactive) and -0.0908 (inactive).

Turning to `CCCNC(=O)OC[C@H]1O[C@H](CCON=C(C)CCN2CCc3nc(-c4ccccc4)c(-c4ccccc4)cc3C2)C=C[C@@H]1Oc1ccc(OC)cc1`, the composite z-score in assay [1] amounted to 1.29; in assay [2], 0.0969; in assay [3], 0.301; in assay [4], 0.283; in [5], 0.295; in [6] it was 0.279. Moreover, the composite z-score in assay [8] was 0.236; in assay [9], 0.356; in [11], 0.156; in [16], 0.114; in assay [17], -0.152; in [18] it was 0.479. For the same molecule, the composite z-score in assay [19] stood at 0.302; in assay [20], 0.449. The z-score is 1.87 in [7]; -0.076 (inactive) in assay [10]; -0.81 (inactive) in assay [12]; -0.158 (inactive) in assay [13]; 2.49 (inactive) in [14]; -0.113 (inactive) in assay [15].

Regarding `CO[C@H]1COC(=O)CC=C[C@@H](C)COC(=O)[C@@H](OCc2ccccc2)C=C[C@@H]1C`, the composite z-score in [1] is 0.563; in assay [2] it was -1.07; in [3], -0.279; in [4] it was -1.44; in [5], 1.47; in [6], 1.74. The composite z-score is 1.65 in assay [8]; -1.13 in assay [9]; -0.134 in [11]; 0.999 in assay [16]; -0.3 in assay [17]; 2.35 in assay [18]. For the same molecule, the composite z-score in assay [19] came to 2.28; in [20], 1.96. Also, the z-score is 1.8 in assay [7]; -0.917 (inactive) in [10]; -0.356 (inactive) in assay [12]; 0.106 (inactive) in [13]; 0.79 (inactive) in [14]; -0.471 (inactive) in [15].

For `COC(=O)C1=C(C)N(Cc2ccccc2)[C@]23O[C@](C(=O)OC)(C(=O)N2[C@@H]1c1ccccc1)[C@H]1C(=O)N(c2ccccc2)C(=O)[C@H]13`, the composite z-score is 0.798 and 0.258 in [1]; 1.12 and 0.575 in assay [2]; 0.277 and 0.0443 in assay [3]; 0.77 and 0.267 in assay [4]; 0.516 and 1.01 in assay [5]; 0.562 and 0.626 in [6]. The composite z-score in assay [8] is 0.477 and 1.27; in [9] it was 1.07 and 0.541; in assay [11], 0.115 and 0.0304; in [16], 0.32 and 0.436; in assay [17] it was 0.201 and -0.0552; in assay [18], 0.718 and 0.667. The composite z-score is 0.476 and 0.211 in [19]; 0.833 and 1.14 in assay [20]. Moreover, the z-score in assay [7] was 0.6 and 0.565; in [10], -0.207 (inactive) and -0.978 (inactive); in assay [12], -0.123 (inactive) and -0.532 (inactive); in assay [13], -1.18 (inactive); in assay [14], -0.165 (inactive) and 0.472 (inactive); in assay [15] it was -1.65 (inactive) and -0.623 (inactive).
